Assay outcomes as filed in PubChem BioAssay.
Only some compounds are listed: those with a hit (about 21% of all), similar ones and a draw of the others.
NS1 inh: influenza NS1 inhibition; Potency, µM (highest dose often 46.1 µM), inactives show top-dose activity, positive = more growth; hit rate 0.4% among 270,000; AID 2326; further: potency means the concentration at half of the fitted maximal effect; actives are rising curves; nearly all actives have a fitted effect of over 50% in size
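Recovery from NS1-induced slow growth read by OD600 in budding yeast switched to galactose assay medium (pH 6.0, -URA) at 1:100 dilution. Compound 23 nl per well; the matching strain lacking NS1 serves as control.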
Pf growth 48h: inhibits P. falciparum growth in the first generation, 48 h; hit rate 5.9% among 310,000; P. falciparum luciferase growth in erythrocytes, 48 h; Potency, µM (highest dose often 28.7 µM), without a hit: at the highest dose activity change, negative = inhibition, usual class: inhibitors; AID 504832; active means well fitted inhibition curve with a large enough effect; inconclusive means small, poorly fitted or top-dose-only effect, or another doubt; inactive means no such curve, though single readings can be large or run the other way; further: potency means the concentration at half of the fitted maximal effect; on the % scale 0 is the no-effect control and ±100 the full control effect
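Read-out is firefly luciferase luminescence from an integrated reporter in P. falciparum, so falling signal marks reduced parasite growth. Infected erythrocytes were at 2% hematocrit and 0.1% parasitemia (final) in Albumax-supplemented RPMI 1640.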
Shiga toxin inh: Shiga toxin inhibition | hit rate 9.2% among 290,000 | AID 2315 | Vero cells, Shiga toxin protein synthesis inhibition reporter | inhibition, % at 38.7 µM; in the data active means inhibition mostly above about 28%, no sharp cut-off; inactive means mostly below about 43%; further: 0% is about no effect
SARS PLpro yeast: inhibitors of SARS-CoV papain-like protease in yeast. S. cerevisiae expressing SARS-CoV PLpro, growth rescue. Potency, µM (series often up to 32.9 µM), for inactives: at the highest dose activity, positive = growth rescue, actives largely listed as activators. hit rate 0.19% among 330,000; further: potency means the concentration at half of the fitted maximal effect; 0% is about no effect; nearly all actives have a fitted effect of over 55% in size
Pf growth 96h: P. falciparum growth inhibition at 96 hours | P. falciparum luciferase reporter growth, 96 h | Potency, µM (highest dose often 28.7 µM), without a hit: top-dose activity change, negative = inhibition, most hits filed as inhibitors | hit rate 6.9% among 320,000 | AID 504834; active means well fitted inhibition curve with a large enough effect; inconclusive means small, poorly fitted or top-dose-only effect, or another doubt; inactive means no such curve, though single readings can be large or run the other way; further: potency means the concentration at half of the fitted maximal effect; on the % scale 0 is the no-effect control and ±100 the full control effect
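Two-generation exposure (96 h) targets delayed-death phenotype. Reporter parasites carrying integrated firefly luciferase, in red cells at 2% hematocrit and 0.05% parasitemia final, kept at 37 C, 5% CO2; luminescence loss indicates inhibition.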
Cycloheximide cs: affects cycloheximide protein synthesis inhibition readout, counter-screen; cell reporter, cycloheximide protein synthesis inhibition counterscreen; max response, %; hit rate 12% among 300,000; AID 2314; in the data active means max response mostly above about 13%, no sharp cut-off; inactive means mostly below about 14%; further: read at 38.3 µM for the half of the compounds with a filed dose; 0% is about no effect
Numbers without * were called inactive; ? = inconclusive; . = no result shown; + = active, no number; [ ] = dose if it differs, or a comment. Unless noted, the call rests on the fitted dose curve.

SMILES | NS1 inh | Pf growth 48h | Shiga toxin inh | SARS PLpro yeast | Pf growth 96h | Cycloheximide cs
Cc1cc2cc(C(=O)N3CCc4c([nH]c5ccccc45)C3c3ccccn3)ccc2o1 (stereo not given) | -35.1% | 10.4µM* | 3.9 | -2.8% | 9.28µM* | 6.2
CCOc1ccc(C(=O)NCc2ccco2)cc1OC | 10.9% | -10.8% | 13.7 | 16.8% | 13.9% | 9.1
Cc1cccnc1NC(=S)Nc1ncccc1C | -0.5% | 162.8% | 67.9* | -3.6% | 368.0% | 31.5*
CCOC(=O)/C(=C\Nc1ccc(OC(F)(F)F)cc1)Sc1ncc(C(F)(F)F)cc1Cl | ? | 2.08µM* | -24.8 | -6.5% | . | -3.1
COc1ccc(N2C(=NC(=O)CCC3CCCC3)SC3CS(=O)(=O)CC32)cc1 (stereo not given) | -0.5% | 8.7% | -2.7 | 9.9% | 34.4% | -2.9
Cc1ccc(S(=O)(=O)N2CCCCC2)cc1NC(=O)C1=NN(c2ccccc2)C(=O)CC1 | . | ? | . | -1.7% | ? | .
O=C1NC(c2ccccc2)=C(c2nc3ccccc3s2)C(c2ccccc2)N1 (stereo not given) | 22.4% | ? | 5.1 | -0.3% | 8.28µM* | -1.7
Cc1csc(SCC(=O)NC(=O)NCCC(C)C)n1 | 0.2% | 0.7% | -14.5 | -0.8% | -15.3% | -2.8
Fc1ccc(-c2nc3ccncc3[nH]2)cc1 | 7.8% | . | 27.9 | -19.2% | ? | 23.4*
CC1(C)Cc2nc3sc4c(=O)[nH]cnc4c3cc2CS1 | -1.7% | 14.9% | 14.7 | -0.7% | -11.6% | 10.4*
Cc1ccc(/C=C(\NC(=O)c2ccccc2)C(=O)NCCc2ccccn2)o1 | 20.9% | -2.7% | 23.9 | 19.5% | -3.5% | 11.1*
Cc1ccc(NC(=S)Nc2ccc3nc(-c4ccccn4)c(-c4ccccn4)nc3c2)cc1C | 24.9% | -1.5% | 39.8 | ? | -2.4% | 16.2*
CC(NC(=O)c1c(Cl)cnn1C)C1CCCO1 (stereo not given) | 1.8% | 41.8% | -3.4 | 0.3% | 11.7% | -2.2
Cc1nnc(NN2CCOCC2)[nH]c1=O | . | 13.3% | 17.2 | -2.4% | -71.0% | 4.9
CN1C(=S)SC(/[N+]([O-])=C/c2cccnc2)C1(C)C (stereo not given) | ? | 12.4% | -9.2 | 2.4% | 3.7µM* | -2.3
CCC1CCCCN1CCCNC(=O)CCC(=O)N1CCOc2ccccc21 (stereo not given) | 2.3% | 16.1% | 3.9 | -1.8% | -23.1% | 2.8
O=C(NCCN1CCNCC1)c1ccccn1 | -6.5% | 37.0% | 100.5* | 14.3% | -30.6% | 13.7
CC(C)CCN1C(=O)c2ccc(C(=O)NCC3CCCO3)cc2C1=O (stereo not given) | 2.5% | 1.7% | -1.3 | -0.5% | 4.15µM* | -0.5
Cc1onc(-c2c(F)cccc2Cl)c1C(=O)Nc1ccc(Cl)c(S(=O)(=O)N(C)C)c1 | . | ? | . | 0.4% | ? | .
COCCCn1c(SCc2nnc(-c3ccc(OC)c(OC)c3)o2)nnc1-c1ccncc1 | 8.7% | 7.4% | 8.7 | 23.5% | -18.8% | -2.6
Cc1ccc(-n2nc3ccc(NC(=O)c4cccc([N+](=O)[O-])c4C)cc3n2)cc1 | 9.8% | 33.1% | 51.8 | 12.6% | 39.1% | 28.3*
CC(C)(C)C(=O)Nc1nc2c(s1)COc1ccccc1-2 | 2.0% | ? | 46.0* | ? | ? | 19.5*
CCOC(=O)CSC1=C(C#N)C(c2ccccc2Cl)C(C(=O)OC)C(=O)N1 (stereo not given) | 0.1% | -4.3% | -16.5 | -2.7% | ? | 9.6
COc1ccc(C(=O)NC2CCSc3ccccc32)cc1S(=O)(=O)N1CCOCC1 (stereo not given) | . | 11.7µM* | . | -1.7% | ? | .
Cc1ccc(SCc2[nH]nc3c2C2(C(=O)Nc4ccc(F)cc42)C(C#N)=C(N)O3)cc1 (stereo not given) | 9.7% | 4.2% | -8.8 | -5.0% | . | -5.1
SMILES | NS1 inh | Pf growth 48h | Shiga toxin inh | SARS PLpro yeast | Pf growth 96h | Cycloheximide cs
O=C(O)CC(NC(=O)C(c1ccccc1)c1ccccc1)c1cccc([N+](=O)[O-])c1 (stereo not given) | 5.5% | ? | -1.7 | 0.7% | -0.2% | -3.5
CC(C)(C)N1C(=O)c2ccc(C(=O)NCc3ccco3)cc2C1=O | -12.8% | 5.2% | 5.2 | -1.0% | . | 16.2*
CN(C)c1cc2c(c(N(C)C)c1)C(=O)c1ccccc1C2=O | -14.8% | ? | 82.9 | -9.2% | 4.15µM* | 38.7*
Cc1ccc(S(=O)(=O)N(C)c2ccc(OCC(=O)Nc3nc4c(ccc5ccccc54)s3)cc2)cc1 | 0.5% | 1.3% | 2.4 | -2.5% | -27.9% | 2.3
COc1ccc(NC(=S)Nc2ncccc2C)cc1OC | . | 196.2% | 75.6* | -0.9% | -2.5% | 46.4*
CCN1CCCC1Cn1cnc2c([nH]c3ccc(Cl)cc32)c1=O (stereo not given) | 12.7% | 8.8% | 12.5 | 6.9% | -4.8%[5.75 µM] | 3.9
CCOc1ccc(C(=O)NN2C(=O)C3C4C=CC(O4)C3C2=O)cc1 (stereo not given) | 6.9% | 30.6% | 21.0 | -0.8% | 83.4% | 2.7
CC(Sc1ccc(Cl)cc1)C(=O)Nc1ccc2c(c1)OCO2 (stereo not given) | -15.7% | ? | 5.4 | -24.8% | 11.1% | -2.9
Cc1sc2c(c1C)CN(Cc1ccco1)CN2C(=O)c1ccccc1 | 2.9% | . | . | . | . | .
COc1ccc(/C=C/C(=O)NC(=S)Nc2ccccn2)cc1 | -4.7% | 107.4% | 89.7* | 0.0% | 62.0% | 46.8*
CC1CC(C)CN(CC(C)(C)NS(=O)(=O)c2ccc(Cl)cc2)C1 (stereo not given) | -1.6% | . | -13.2 | -7.8% | ? | -4.3
COc1ccc(NC2CCCN(C(=O)CCC(=O)c3ccc(F)cc3)C2)cc1 (stereo not given) | 5.8% | ? | 71.8 | -0.7% | -5.0% | 47.3*
FC(F)(F)Oc1ccc(Nc2nc(N3CCOCC3)nc(N3CCOCC3)n2)cc1 | 9.4% | ? | 11.4 | 1.1% | 11.7µM* | -9.4
COc1cccc(C(=O)NOCc2ccccc2)c1OC | . | 290.3% | . | 1.9% | 334.6% | .
Cc1ccccc1NC(=O)N1CCCC1C(=O)NCc1cccs1 (stereo not given) | 2.2% | 16.3% | 6.5 | ? | ? | -1.2
C/C(=N/NC(=O)c1ccncc1)c1ccccc1Cl | 0.0% | . | . | . | . | .
CSc1nnc(-c2sc(-c3ccccc3)nc2C)n1C | -14.7% | 34.0% | 55.2 | -1.1% | 14.4% | 12.2*
CN1C(=O)/C(=C\c2ccc(N(C)C)cc2)OC1=S | 5.2% | 30.4% | 1.1 | -0.2% | 0.0% | 11.6*
COc1ccccc1C(CNC(=O)C(C)(C)Oc1ccc(Cl)cc1)N1CCCC1 (stereo not given) | . | 13.1µM* | . | 5.1% | ? | .
COc1ccc(S(=O)(=O)N(CC(=O)N2CCCCCC2)c2ccccc2OC)cc1 | -3.3% | ? | -17.0 | -0.9% | ? | -4.1
COc1ccccc1/C=C1\SC(=O)N(CCC(=O)N2CCCCC2CCO)C1=O (stereo not given) | 6.5% | ? | 17.8 | -1.2% | 9.28µM* | -6.6
c1cncc(-c2nnc(-c3cccnc3)nn2)c1 | -104.3% | 2.62µM* | -0.5 | -26.9% | ? | 0.6
COc1cc(C(=O)NCCc2ncccc2C)ccc1OC1CCN(C(C)=O)CC1 | -2.3% | 9.28µM* | 12.0 | -4.3% | 7.4% | 2.0
